# Experimental data taken from PubChem BioAssay (NCI).
# About 83,000 compounds went through this panel and 20% of them were active in at least one assay; those are over-represented in the sample as a whole.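 Plates (96-well) were seeded with cells, treated with compound at one concentration, and incubated for 48 hours before percent growth was determined.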 Unmarked numbers belong to inactive results. Activity calls are given as the source filed them.
# Tested on: OVCAR-8 ovarian
# Experiment: NCI-60 one-dose screen, 48 h (100 = growth as untreated, 0 = no growth, -100 = all killed)
# Details: 10 µM unless noted
# Method: Growth inhibition of the OVCAR-8 human tumor cell line is measured as a screen for anti-cancer activity. Cells are grown in 96 well plates and exposed to the test compound for 48 hours. Compounds are tested at a single concentration, which is 10^-5 M for most compounds. The reported endpoint is percent growth (GI% or GIPRCNT), where numbers from 0 - 100% represent growth inhibition, and numbers from -100% - 0 represent cell death. For example, a value of 40 represents 60% growth inhibition. A value of 0 means no net growth occurred over the course of the experiment. A value of -40 indicates 40% of cells at the beginning of the experiment died by the end of the experiment. A value of -100 means all cells are dead at the end of the experiment.
# NCI-60 Human Tumor Cell Lines Screen was performed using the standard one-dose NCI protocol, which is described in more detail at https://dtp.cancer.gov/discovery_development/nci-60/default.htm.
# Compounds with GIPRCNT values below 10 were considered active. Activity score was based on GIPRCNT using the following formula: […]
# Score is 0 for GIPRCNT values of 100 or above, 50 for GIPRCNT values of 0, and 100 for GIPRCNT values of -100.
row,Compound,growth
1,S=C=Nc1ccc2ccccc2c1,105%
2,O=C(O)c1c[nH]c2ccccc2c1=O,108%
3,CSc1nsc(N)n1,105%
4,CC(=O)/C(C)=N\OC(=O)Nc1ccccc1,106%
5,Cn1/c(=N\N=C\c2ccccc2OCCO)sc2ccccc21,100%
6,S=C(NCc1ccccc1)N1CCC(CCCC2CCN(C(=S)NCc3ccccc3)CC2)CC1,96.4%
7,CC(C)N(C(=O)c1ccccc1)C(C)C,111%
8,C=C1C(=O)C2CCC1C2 (stereo not given),109%
9,O=C1C=C[C@H](O)[C@@]2(CO)O[C@@H]12,78.2%
10,COc1ccc(C2CCCCC2=O)cc1 (stereo not given),103%
11,CCOC(=O)CNC(=O)Sc1ccc(C(C)(C)C)cc1,94%
12,O=[N+]([O-])c1c(O)c(CNCCCO)cc(CNCCCO)c1O,106%
13,Cc1nc(O)cc(=O)[nH]1,105%
14,NC(=O)NCCO,99.8%
15,C=CC(C)C(C)(C)O (stereo not given),108%
16,COc1cc(C(=O)N2CCN(c3ccccc3)CC2)c2ccccc2n1,14.3%
17,Cn1c(=O)c2[nH]c(CC(=O)O)nc2n(C)c1=O,102%
18,O=C(c1ccc(Cl)cc1)N1CCCCC1,106%
19,O=S(Cc1ccccc1)/C(=C/NC(=S)Nc1cc(Cl)ccc1Cl)c1ccccc1 (stereo not given),113%
20,Nc1ccc(F)cc1F,116%

row,Compound,growth
1,O=C(O)CSCC(=O)Nc1cc(C(F)(F)F)ccc1Cl,107%
2,O=C(O)c1ccc([N+](=O)[O-])cc1S(=O)(=O)O,99.5%
3,C=C1CC2(OC1=O)C(=O)N(C)c1ccc(I)cc12 (stereo not given),-8.98% (active)
4,C=CCC(OC(C)=O)c1ccc(C(C)C)cc1 (stereo not given),105%
5,Cn1c(=O)[nH]c2ccccc2c1=O,103%
6,OC1Cc2ccccc2C1,103%
7,Nc1cc(F)ccc1[N+](=O)[O-],118%
8,CNc1ccccc1C(=O)N/N=C/C=C/c1ccccc1,6.6% (active)
9,C=CCC(OC(C)=O)c1ccc(OC)c(OC)c1 (stereo not given),96.7%
10,COC1OC(C(COC(C)=O)OC(C)=O)C(OC(C)=O)C(OC(C)=O)C1OC(C)=O (stereo not given),103%
11,CCCCCCCCCCCCSC1=C(Cl)C(=O)C(OC)=C(OC)C1=O,28.7%
12,Cc1cccc2ccccc12,100%
13,Nc1c(Br)cc(O)c2c1C(=O)c1ccccc1C2=O,55.6%
14,Cc1ccc(C)c(CN(C)C)c1O,98.2%
15,COc1cc(N)c2ncccc2c1Cl,103%
16,CN1C(=O)NC(c2ccc(Cl)cc2)(c2ccc(Cl)cc2)C1=O,102%
17,Cc1ccccc1NC(=O)Oc1ccc(Cl)cc1C(=O)c1ccccc1,91.4%
18,CCN(CC)CCN1CNC(=S)NC1,112%
19,S=CN1CCCCC1,97.5%
20,C[n+]1cc2cc3c(cc2c2ccccc21)OCO3,77.9%
